Only some compounds are listed: those with a hit (about 0.9% of all), similar ones and a draw of the others.
SRC1 TRFRET art: TR-FRET artefact, counter-screen to PPARgamma/SRC-1 agonist assay; 99,000 tested, 0.34% active; TR-FRET ratio at 8 µM; TR-FRET detection artefact counter-screen, emission ratio; hits give high values; in the data active = TR-FRET ratio above about 2300
SRC3 TRFRET art: counter-screen for PPARgamma SRC-3 recruitment agonists: TR-FRET artefact | 99,000 tested, 0.39% active | TR-FRET ratio at 8 µM | PPARgamma/SRC-3 format; hits give high values | AID 1048
PPARg SRC-2 ag: agonists of SRC-2 recruitment by human PPARgamma; P37231; PPARgamma LBD-SRC-2 recruitment, biochemical; activation, % at 8 µM; 200,000 tested, 0.34% active; in the data active = activation above about 22%;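 also: 0% = vehicle and 100% = reference agonist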
Target sequence (P37231 whole entry, looked up, the tested form may be a part): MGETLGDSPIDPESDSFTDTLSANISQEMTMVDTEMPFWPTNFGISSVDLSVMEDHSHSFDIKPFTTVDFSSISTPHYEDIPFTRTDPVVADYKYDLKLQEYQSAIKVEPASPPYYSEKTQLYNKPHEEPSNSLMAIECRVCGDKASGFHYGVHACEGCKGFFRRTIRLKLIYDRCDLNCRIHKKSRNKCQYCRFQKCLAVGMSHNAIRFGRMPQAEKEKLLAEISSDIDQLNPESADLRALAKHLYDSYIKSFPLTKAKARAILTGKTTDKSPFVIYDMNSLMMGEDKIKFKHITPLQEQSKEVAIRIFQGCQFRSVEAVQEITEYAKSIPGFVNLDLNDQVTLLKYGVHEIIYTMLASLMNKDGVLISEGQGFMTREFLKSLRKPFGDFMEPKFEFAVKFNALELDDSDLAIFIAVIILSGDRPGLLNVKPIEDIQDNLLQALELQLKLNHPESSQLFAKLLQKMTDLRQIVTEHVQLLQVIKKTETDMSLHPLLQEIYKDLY
PPARg SRC-3 ag: promotes SRC-3 coactivator recruitment by human PPARgamma. biochemical PPARgamma/SRC-3 coactivator recruitment assay. activation, % at 8 µM. 200,000 tested, 0.26% active; in the data active = activation above about 23%;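 also: 0% = DMSO and 100% = reference agonist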
PPARg SRC1 recr: agonists of human PPARgamma SRC-1 coactivator recruitment; PPARgamma-SRC-1 coactivator recruitment biochemical assay; 200,000 tested, 0.41% active; activation, % at 8 µM; P37231; in the data active = activation above about 19%;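 also: 0% = DMSO and 100% = reference agonist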
TR-FRET SRC-2 ct: flags TR-FRET format artefacts in PPARgamma SRC-2 recruitment agonist screen; TR-FRET ratio at 8 µM; 200,000 tested, 0.4% active; TR-FRET artefact counter-screen; hits give high values; AID 1049
Numbers without * were called inactive; · = not tested or not shown. Rule as the data show it, unless noted: active = TR-FRET ratio above about 2000; inactive = the rest.

SMILES	SRC1 TRFRET art	SRC3 TRFRET art	PPARg SRC-2 ag	PPARg SRC-3 ag	PPARg SRC1 recr	TR-FRET SRC-2 ct
COc1cc(-c2nc(-c3ccc(Br)o3)no2)cc(OC)c1OC	·	·	13	-6	10	1695
NC(=S)NN=C1c2cc(S(=O)(=O)N3CCOCC3)ccc2-c2ccc(S(=O)(=O)N3CCOCC3)cc21	2316*	1632	6	4	-2	1605
Cc1ccc2nc(NC(=O)C3CCCN3C(=O)OC(C)(C)C)sc2c1 (stereo unspecified)	1842	1608	-6	8	9	1474
Cc1nc(SCC(=O)OCc2ccccc2)c(C#N)c(-c2ccccc2)c1C(=O)Nc1ccccc1	·	·	-2	11	3	2287*
CCC1=NN(C(=O)CCc2ccc3c(c2)OCO3)C(O)(C(F)(F)F)C1 (stereo unspecified)	1775	1433	2	5	-5	1566
O=C(CSc1ccc2nnc(-c3ccc(Cl)cc3)n2n1)N1CCCc2ccccc21	1993	1869	46*	0	-1	3594*
CCOC(=O)C1=C(C)NC(SCC(=O)O)=NC1c1ccccc1 (stereo unspecified)	1965	1400	40*	-1	13	2481*
COc1ccc(-c2noc(Cc3ccccc3OC)n2)cc1	·	·	7	26*	4	1718
N#Cc1c(-c2ccc(Br)cc2)cc(-c2cccnc2)nc1N	1900	2107*	1	11	6	1568
Cc1cccc(NC2=CC(=O)CC(C)(C)C2)c1C	1869	1651	-1	-1	2	1607
O=c1c2cn[nH]c2nc(SCc2ccccc2F)n1-c1ccc(Br)cc1	1760	1579	-1	3	7	1610
COc1ccc(OC)c(C(=O)COC(=O)c2cc(C)oc2C)c1	·	·	-2	-3	2	1514
Cc1cc(SCC(=O)c2cc3ccccc3o2)nc2ccccc12	·	·	4	2	3	2575*
COC(=O)c1cccc(NC(=O)/C=C/c2ccc([N+](=O)[O-])cc2)c1	1916	2126*	-1	0	8	1720
Clc1ccc(-c2ccc(C=Nc3ccc(N4CCOCC4)cc3)o2)cc1	1899	1639	7	6	6	1771
Cc1nc(N2CCCCC2)c2c(C)c(C(=O)Nc3cccc(C(F)(F)F)c3)sc2n1	2255	2057*	14	12	7	1762
N#Cc1c(N)nc2c3c(sc(=N)c2c1N)NC(=O)CC3c1c(F)cccc1Cl (stereo unspecified)	·	·	0	7	-2	1427
COc1cc(OC)cc(C(=O)NCC(=O)OCC(=O)/C=C2/N(C)c3ccccc3C2(C)C)c1	1763	1511	-4	-3	2	1591
CCC(=O)NC(Nc1sc2c(c1C(=O)OC)CCCC2)(C(F)(F)F)C(F)(F)F	·	·	0	-2	-3	1419
Cc1cc(C)n(-c2nc(SCC(=O)Nc3nccs3)c3c4c(sc3n2)COC(C)(C)C4)n1	·	·	5	5	19*	1687
Cc1ccccc1NC(=S)N(CCN1CCCCC1)Cc1ccco1	2157	1622	4	3	5	2001*
COc1ccccc1-c1n[nH]c(=S)n1N	1712	1623	2	4	11	1698
Cc1csc(SCC(=O)NCc2ccccc2Cl)n1	1649	1566	0	0	-8	1516
CCOC(=O)Cn1c(=NC(=O)c2ccc([N+](=O)[O-])s2)sc2ccccc21	1793	1517	-1	-4	2	1609
COc1ccc(/C=C2/C(=O)N(c3nc4ccccc4s3)N=C2CSc2ccc(Cl)cc2)cc1	2577*	2197*	0	5	5	1737
SMILES	SRC1 TRFRET art	SRC3 TRFRET art	PPARg SRC-2 ag	PPARg SRC-3 ag	PPARg SRC1 recr	TR-FRET SRC-2 ct
C=COC(=O)CSc1nc(-c2cccs2)ccc1C#N	·	·	19	9	17	2052*
COc1cccc(C2C(C(=O)c3ccco3)=C(O)C(=O)N2CCN(C)C)c1OC (stereo unspecified)	1861	1530	2	0	-5	1493
COc1ccc(-c2cc(=O)c3c(OC)c(OC)c(OC)c(OC)c3o2)cc1OC	2007	1488	-3	9	5	1392
CCc1nnc(NC(=O)C(CC)c2ccccc2)s1 (stereo unspecified)	1783	1659	-2	3	0	1600
Cc1c(C(=O)Nc2nccs2)sc2nc(-c3cccs3)cc(C(F)(F)F)c12	·	·	15	7	5	2020*
O=S(=O)(c1cccc(F)c1)N1CCN(C(=S)NCc2ccccc2)CC1	1748	1578	2	-5	6	1477
CCOC(=O)C1=c2/c(=C/c3ccncc3)c(N)c(C(=O)OC)n2C(=O)C(c2ccncc2)S1 (stereo unspecified)	1707	1442	0	3	-5	1537
C=CCN(CC=C)C(=O)c1ccc(OC2CCN(S(=O)(=O)N(C)C)CC2)cc1	1685	1419	-7	-4	-4	1531
Clc1ccc(-c2nnc3sc(-c4ccc(Br)o4)nn23)cc1	·	·	11	28*	8	1593
Cc1cc([N+](=O)[O-])c(NCCCCCCO)c([N+](=O)[O-])c1	·	·	5	3	-3	1666
Nc1cc(=O)[nH]c(SCC(=O)Nc2cc(S(=O)(=O)N3CCOCC3)ccc2Cl)n1	1910	1565	0	-2	3	1697
CC(C)N1CCN(Cc2ccc(Oc3ncccn3)cc2)CC1CCO (stereo unspecified)	2154	1564	-4	2	21*	1545
Cc1cc2nnc(SCC(=O)NCC3CCCO3)n2c2ccccc12 (stereo unspecified)	1726	1483	0	-2	5	1539
Cc1ccc(-n2c(SCC(=O)Nc3cccc(S(=O)(=O)NC4=NCCCCC4)c3)nc3ccccc3c2=O)cc1	2001	2355*	-1	3	-1	2048*
CCOc1ccccc1NC(=O)CSc1ncnc2c1oc1ccccc12	·	·	6	0	11	1627
CCO[C@@H]1OC(C(=O)N2CCN(Cc3ccc4c(c3)OCO4)CC2)=C[C@H](c2csc3ccccc23)[C@H]1CCCO	2146	1578	23*	6	9	1593
Cc1nc2ccc(NC(=O)c3ccc(Cl)c(S(=O)(=O)N(C)c4ccccc4)c3)cc2s1	1530	2532*	9	2	6	1835
O=S(=O)(c1ccc(N2CCN(S(=O)(=O)c3ccc4c(c3)OCCO4)CC2)nc1)N1CCCC1	·	·	12	34*	18	2273*
CC1(C)[C@H]2CC=C(CN3CCC(N4CCC(C(=O)N5CCCC5)CC4)CC3)[C@@H]1C2	1740	1448	-1	0	-4	1499
CCCc1[nH]nc2c1C(c1ccc(OCCN3CCOCC3)c(OC)c1)C(C#N)=C(N)O2 (stereo unspecified)	1811	1561	2	-1	5	1424
O=C(CSc1nc2ccccc2c(=O)n1-c1ccc(F)cc1)Nc1ccc(Cl)c(S(=O)(=O)N2CCOCC2)c1	2261	2299*	17	16	5	2212*
O=C(COC(=O)CCN1C(=O)c2cccc([N+](=O)[O-])c2C1=O)NCc1ccccc1	1745	1749	4	1	4	1993*
CC(=O)N1CC(=O)N=C1SCC(=O)Nc1nc(-c2ccccc2)c(-c2ccccc2)s1	2356*	1929	18	10	17	1758

Compound activity (PubChem BioAssay)
